Screening data (PubChem BioAssay)
Pf growth 96h = Primary qHTS for delayed death inhibitors of the malarial parasite plastid, 96 hour incubation | Potency, µM (doses to about 28.7 µM), inactives show top-dose activity change, negative = inhibition, usual class: inhibitors | AID 504834, 2011 | 320,000 tested, 6.9% active | P. falciparum luciferase reporter growth, 96 h; also: potency is read from the fitted curve at half-maximal effect; % is scaled to controls: 0 for no effect and ±100 for the full control effect
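Cell-based qHTS: luciferase-tagged P. falciparum in erythrocytes (2% hematocrit, 0.05% parasitemia final) incubated with compounds for 96 hours, 37 C, 5% CO2; luciferase detection reagent then added and luminescence measured.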
Pf growth 48h = Primary qHTS for delayed death inhibitors of the malarial parasite plastid, 48 hour incubation | P. falciparum luciferase growth in erythrocytes, 48 h | 310,000 tested, 5.9% active | Potency, µM (titrated, usually from 28.7 µM), for the others: at the highest dose activity change, negative = inhibition, hits mostly inhibitors; also: potency is read from the fitted curve at half-maximal effect; % is scaled to controls: 0 for no effect and ±100 for the full control effect
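Growth was read as firefly luciferase luminescence after a 48 h, 37 C, 5% CO2 exposure of compounds to reporter-bearing P. falciparum cultures (0.1% parasitemia, 2% hematocrit final) in Albumax-supplemented RPMI 1640.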
HCMV antiviral = qHTS Assay for inhibitors of the human cytomegalovirus (HCMV); HFF cells, HCMV-luciferase reporter, 72 h; active compounds read low; activity change, negative = inhibition, % at 57.5 µM; 410,000 tested, 4.5% active; AID 1259415, 2018; in the data active = activity change below about -60%; inconclusive = no clear call, values can overlap the other calls; inactive = above about -39%; also: % is scaled to controls: 0 for no effect and ±100 for the full control effect
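Steps: HFFs plated, 16 h 37C; compounds added; HCMV-luciferase added to MOI 1 PFU/cell; 72 h 37C; OneGlo reagent, 5 min room temperature; luminescence read, normalized to controls.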
Cycloheximide cs = Cycloheximide Counterscreen for Small Molecule Inhibitors of Shiga Toxin | cell reporter, cycloheximide protein synthesis inhibition counterscreen | max response, % | 300,000 tested, 12% active; in the data active = max response mostly above about 13%, no sharp cut-off; inactive = mostly below about 14%; also: read at 38.3 µM for the half of the compounds with a filed dose; 0% is about no effect
HCV inh = qHTS Assay for Inhibitors of Hepatitis C Virus (HCV) | Huh7.5.1 HCVcc-Cre infection, luciferase reporter, 44 h | Potency, µM (series often up to 41.8 µM), for the others: at the top dose activity change, negative = inhibition, usual class: inhibitors | 340,000 tested, 3.4% active; also: potency is read from the fitted curve at half-maximal effect; % is scaled to controls: 0 for no effect and ±100 for the full control effect
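After 44 h co-culture of compound, cells and HCVcc-Cre (~0.5 moi), substrate is added for 15 min at room temperature and luciferase measured over 15 sec. Cells were seeded at 1,000/well and pre-cultured 4 h.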
Shiga inhibitor = A qHTS for Small Molecule Inhibitors of Shiga Toxin | Vero cells, Shiga toxin protein synthesis inhibition reporter | inhibition, % at 38.7 µM | 290,000 tested, 9.2% active; in the data active = inhibition mostly above about 28%, no sharp cut-off; inactive = mostly below about 43%; also: 0% is about no effect
* marks the source's active call; other numbers are inactive results; i = inactive; u = inconclusive; x = no result given; + = active, no number; [ ] = dose if it differs, or a comment. An excerpt weighted towards active compounds, which were near 21% of everything screened. Unless noted, calls follow the shape of the dose curve; as a rule, active = well fitted inhibition curve with a large enough effect; inconclusive = small, poorly fitted or top-dose-only effect, or another doubt; inactive = no such curve, though single readings can be large or run the other way.

SMILES | Pf growth 96h | Pf growth 48h | HCMV antiviral | Cycloheximide cs | HCV inh | Shiga inhibitor
O=C(N/N=C/c1cccc([N+](=O)[O-])c1)c1cccc(Br)c1 | 1% | 40% | -11 | 22* | -8% | 24
COc1cc(/C=C/c2nc(C#N)c(N3CCCCCC3)o2)cc(OC)c1OC | x | x | 210 | x | x | x
Cc1scc(C(=O)N/N=C/c2ccc([N+](=O)[O-])o2)c1C | 1.7µM* | 4.1µM* | -100* | 0 | x | 6
CCCCN(CC)CCCNC(=O)c1cn(C)c2ccc(S(=O)(=O)N(C)C3CCCCC3)cc2c1=O | 15µM* | u | -17 | 22 | 3% | -8
CCCCCCc1cc2cc(C(N)=O)c(=N)oc2cc1O | u | x | x | 1 | x | 25
Cc1ccc(S(=O)(=O)N(CC(=O)Nc2ccccc2-c2ccccc2)c2ccc(C)cc2C)cc1 | -18% | u | u | -1 | u | -14
COc1cc2c(c(OC)c1OC)-c1ccc(C(=O)O)cc1[C@@H](NC(C)=O)CC2 | x | x | -16 | x | x | x
CCn1ncc(/C=N\NC(=O)c2ccc3c(c2)c(C)c(C)n3Cc2ccccc2)c1C | u | x | -26 | -2 | -28% | 3
CCN(Cc1ccccc1)C(=O)Cn1c(=O)n(-c2cccc(C)c2)c(=O)c2c1c1cc(OC)ccc1n2C | x | x | -2 | x | x | x
O=[N+]([O-])c1cc(/C=N\Nc2nc(-c3ccccc3)cs2)ccc1O | 31% | 12µM* | -11 | 23* | -8% | 93
Cc1c(C)c2ccc(OCC(=O)Nc3cccnc3)c(C)c2oc1=O | u | 49% | -8 | 26* | u | 32
Cc1ccc(C(=O)N2N=C(c3ccc(NS(C)(=O)=O)cc3)CC2c2cccs2)cc1 (stereo unspecified) | u | -3%[0.00184 µM] | 19 | -7 | u | -3
O=C(Nc1ccc(C(F)(F)F)cc1)c1ccc2nc[nH]c2c1 | -6% | 0% | 28 | 23* | -7% | 54*
CCOc1cc(CNc2ccc3c(c2)OCCO3)cc(Br)c1OCC | 2.1µM* | 1.9µM* | -86* | 28* | 2µM* | 67*
O=C(CCNS(=O)(=O)c1ccc2c(c1)CCN2C(=O)C1CC1)Nc1ccc(OC(F)(F)F)cc1 | x | x | -7 | x | x | x
COc1cccc(C2CC3(CC(C)(C)NC(=S)N3)Oc3cc(O)ccc32)c1 (stereo unspecified) | -10% | -5% | -37 | -5 | u | -10
COc1ccc(CNC(=O)CCc2ccc(S(=O)(=O)N3CCCCCC3)cc2)cc1 | u | u | 0 | x | -29% | x
CC(=O)Nc1ccc(OS(=O)(=O)c2ccc(C(C)(C)C)cc2)cc1 | 48% | -1% | x | 12* | x | 34
O=c1[nH]c(/C=C/c2ccccc2OC(F)F)nc2c1cnn2-c1ccccc1 | 66% | 29% | u | -2 | 0% | 1
CCc1ccc(/C=C/C(=O)c2ccc(N3CCOCC3)cc2)cc1 | -25% | 12% | -21 | 15* | u | +
Cc1ccnc(NC(=O)c2cccc(S(=O)(=O)N3CCCc4ccccc43)c2)c1 | 1.9µM* | 1.9µM* | 22 | x | u | x
O=C(Nc1ccc(F)cc1F)c1csc(-c2ccccc2)n1 | 43% | 26% | 36 | 24* | u | 70*
COc1ccc(OCc2nc(N)nc(Nc3ccc(C)cc3)n2)cc1 | -11% | 19% | 78 | 15* | -8% | 17
COCCCNC(=S)N/N=C/c1ccc(O)cc1 | 0% | 42% | 35 | 0 | -1% | 15
CSc1ccccc1NC(=O)Nc1ccc(Cl)cc1 | u | x | u | 55* | -23% | 83
SMILES | Pf growth 96h | Pf growth 48h | HCMV antiviral | Cycloheximide cs | HCV inh | Shiga inhibitor
CCOC(=O)c1ccccc1NC(=O)Cn1cnc2c(oc3ccccc32)c1=O | 12% | 44% | 47 | 30* | -25% | 56*
CCOC(=O)c1ccc(NC(=S)NNC(=O)C2(C)CC2(Cl)Cl)cc1 (stereo unspecified) | u | 27% | -17 | 15 | 0% | +
Cc1cccc(NC(=O)c2ccc3nccnc3c2)n1 | -17% | 64% | -28 | 49* | -2% | 46*
Cc1ccc(NC(=O)c2nc(S(=O)(=O)Cc3ccccc3C)ncc2Cl)cc1C | u | 31% | -98* | 37* | u | 39*
Cc1cccc(Oc2ccc(NC(=O)CCC(=O)OCC(=O)c3ccc(Br)cc3)cc2)c1C | x | x | 0 | x | x | x
COc1ccccc1NC(=O)C1CCCN(S(=O)(=O)c2cnc[nH]2)C1 (stereo unspecified) | 0% | x | 80 | -3 | -18% | -10
CC(C)(C)C(=O)Nc1ccc(C(=O)N/N=C/c2ccccc2OC(=O)c2ccc(Cl)cc2)cc1 | u | u | -23 | 3 | 10µM* | 14
O=C(NCc1ccccc1)C(=O)Nc1cccc(C(=O)O)c1 | 288% | 236% | 42 | 61* | 13% | 158*
CCC(CC)NC(=O)Nc1cccc(C)c1C | i | 40% | -37 | 1 | 2% | 19
COc1ccc2nc(N3CCN(C(=O)c4ccco4)CC3)sc2c1 | x | x | 14 | x | x | x
COc1ccccc1N=c1sc2ccccc2n1C | x | 5% | -26 | 13* | 1.8µM* | 3
CSc1nc(N)c(C(=O)N(c2ccccc2)c2ccccc2)s1 | x | x | -26 | x | x | x
CC(C)(C)SCCNC(=O)Nc1ccccc1 | 29% | 40% | 14 | 21* | 4% | 19*
CCC[C@H]1[C@@H](NS(=O)(=O)c2ccc(NC(C)=O)cc2)CC[C@@]23CCCN2C(=O)CCC[C@@H]13 | x | x | -8 | x | x | x
N#Cc1sc2nc(-c3cccs3)cc(-c3ccc(Cl)cc3)c2c1N | u | u | -38 | 2 | u | 21
Nc1ccc(-c2ccc3ccccc3n2)cc1 | x | x | x | 25* | x | 71*
